Compounds with a hit are over-represented: about 19% of the library has one in this group of screens.
DT40 TDP1 no CPT: qHTS for Inhibitors of human tyrosyl-DNA phosphodiesterase 1 (TDP1): qHTS in cells in absence of CPT; Potency, µM (doses to about 46.2 µM), without a hit: at the highest dose activity change, negative = growth inhibition, actives largely listed as inhibitors; DT40 Tdp1-/- hTDP1 cells, no CPT, ATP luminescence, 48 h; hit rate 15% among 420,000; note: potency is the fitted concentration of half-maximal effect; nearly all actives have a fitted effect of over 55% in size
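Compound effects on proliferation are scored in DT40 Tdp1-/-;hTDP1 cells in the absence of CPT. ATP levels (CellTiter-Glo luminescence) are recorded after a ≥48 hr, 37 °C incubation.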
HT1080-NT tox: qHTS for induction of synthetic lethality in tumor cells producing 2HG: qHTS for the HT-1080-NT fibrosarcoma cell line | Potency, µM (series often up to 46.1 µM), for the others: at the top dose activity, negative = less viability, actives largely listed as cytotoxic | HT-1080-NT fibrosarcoma viability, CellTiter-Glo ATP luminescence, 48 h | hit rate 1.6% among 360,000 | AID 686970, 2013;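 note: NT is the 2HG producing partner of a matched IDH1 knockdown line; potency is the fitted concentration of half-maximal effect; 0% = DMSO-treated cells and -100% = media-only wells without cells; nearly all actives have a fitted effect of over 55% in size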
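750 cells/well, RPMI + 5% FBS; 2 h settle, compound pin-transfer, 48 h at 37 degrees C. CellTiter-Glo 10 min RT, luminescence. Normalized to DMSO and media-only wells.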
IL-1B inflam inh: qHTS for Inhibitors of Inflammasome Signaling: IL-1-beta AlphaLISA Primary Screen | THP-1 LPS/ATP IL-1B secretion, AlphaLISA, 16 h; hits give low values | activity change, % at 57.5 µM | hit rate 4.7% among 360,000 | AID 743279, 2014; in the data active = activity change below about -50%; inconclusive = mostly about -30% to -49%
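THP-1 cells pretreated 1 hr with compounds (up to 57.5 uM final), then stimulated with LPS (250 ng/mL final) plus ATP (1.25 mM final); secreted IL-1B measured by AlphaLISA after 16 hr, decreased signal indicating inhibition.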
DT40 TDP1 CPT: qHTS for Inhibitors of human tyrosyl-DNA phosphodiesterase 1 (TDP1): qHTS in cells in presence of CPT; Potency, µM (highest dose often 46.2 µM), inactives show at the top dose activity change, negative = growth inhibition, actives largely listed as inhibitors; chicken DT40 Tdp1-/-;hTDP1 cells + 20 nM CPT, ATP luminescence, 48 h; hit rate 12% among 420,000; note: potency is the fitted concentration of half-maximal effect; nearly all actives have a fitted effect of over 55% in size
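Chicken DT40 Tdp1-/- cells stably complemented with human TDP1 were seeded at 400 cells/well in medium containing 20 nM camptothecin, exposed to pin-transferred compounds, and grown at 37 °C for at least 48 hr. Viability was read as ATP luminescence.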
uPA surface inh: qHTS for Inhibitors of Cell Surface uPA Generation; cell surface uPA generation assay, qHTS; Potency, µM (titrated, usually from 38.3 µM), inactives show top-dose activity change, negative = inhibition, hits mostly inhibitors; hit rate 0.31% among 330,000; AID 540303, 2011; active = well fitted inhibition curve with a large enough effect; inconclusive = small, poorly fitted or top-dose-only effect; inactive = no such curve, though single readings can be large or run the other way; tested in mouse RAW 264.7 cells; note: potency is the fitted concentration of half-maximal effect; nearly all actives have a fitted effect of over 55% in size
HT1080 IDH1KD tx: qHTS for induction of synthetic lethality in tumor cells producing 2HG: qHTS for the HT-1080-IDH1KD cell line; HT-1080 IDH1 knockdown viability, ATP luminescence, 48 h; Potency, µM (series often up to 46.1 µM), without a hit: at the highest dose activity, negative = toxicity, most hits filed as cytotoxic; hit rate 2% among 360,000; AID 686971, 2013;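 note: potency is the fitted concentration of half-maximal effect; 0% = DMSO wells and -100% = cell-free medium wells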
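% activity derives from luminescence (CellTiter-Glo), normalised to DMSO and no-cell wells. HT-1080-IDH1KD cells, 750/well, had 48 h compound exposure at 37 °C.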
* marks the source's active call; other numbers are inactive results; ? = inconclusive; / = no result shown; [ ] = dose if it differs, or a comment. Unless noted, calls come from the whole dose curve; as a rule, active = well fitted curve in the direction sought with a large enough effect; inconclusive = small, poorly fitted or top-dose-only effect, or another doubt; inactive = no such curve, though single readings can be large; an effect the other way counts as inactive or inconclusive. Unless noted, % is set by controls: 0 for no effect and ±100 for the full control effect.

SMILES	DT40 TDP1 no CPT	HT1080-NT tox	IL-1B inflam inh	DT40 TDP1 CPT	uPA surface inh	HT1080 IDH1KD tx
COc1cccc(CN2CCN(C(=O)c3ccco3)CC2)c1OC	-26.0%	9.2%	13.4	-1.8%	-3.3%	-7.9%
O=S(=O)(NCc1nc(N2CCCC2)c2cc(Cl)ccc2n1)c1ccccc1OC(F)(F)F	-27.5%	/	/	17.5%[9.04 µM]	/	/
Cn1cccc/c1=N\c1cccc[n+]1C	1.03µM*	-11.3%	0.0	1.46µM*	?	23.1µM*
C[C@H]1CN([C@@H](C)CO)C(=O)c2cccc(NC(=O)c3ccncc3)c2O[C@H]1CN(C)C(=O)Nc1ccccc1	?	10.0%	0.0	?	10.2%	0.6%
CCOc1ccc2c(c1)C(c1ccc(C)cc1)=NNC(c1ccc(OC)cc1)=N2	-28.1%	?	?	?	11.2%	-1.9%
CS(=O)(=O)Nc1cccc(NC(=O)C2Cc3c(-c4ccco4)ccnc3O2)c1 (stereo not given)	13µM*	18.4µM*	0.0	?	/	?
S=C(NCCCCN(Cc1ccc(Cl)cc1)c1ccc(Br)cn1)NCCCc1cnc[nH]1	-93.0%	/	/	7.08µM*	/	/
O=C(NCCc1csc(-c2ccc(F)cc2)n1)c1c(F)cccc1Cl	?	/	/	23.1µM*	/	/
COc1cc(CNCc2cccs2)ccc1OCc1ccccc1	-19.4%	?	-22.4	-29.1%	-16.3%	0.0%
COC(=O)c1cn(CC(=O)N2CCCCCC2)c2ccccc12	2.6%	3.5%	-1.9	-1.2%	-6.0%	0.6%
Cc1ccc(S(=O)(=O)N2CCN(c3nc(-c4cncnc4)nc4ccccc34)CC2)cc1	10µM*	-0.6%	/	8.91µM*	/	1.4%
O=C(CSc1nnc(NCc2ccccc2)s1)NC1CCS(=O)(=O)C1 (stereo not given)	13.7%	5.8%	-6.3	9.0%	-10.9%	1.0%
CC(C)C(=O)Nc1ccc2nc(SCCOc3ccccc3)sc2c1	-28.5%	/	/	-25.2%	/	/
COc1ccccc1NS(=O)(=O)c1ccc(C(=O)N2CCN(c3ccccn3)CC2)cc1	13µM*	6.9%	0.0	23.1µM*	-2.8%	2.7%
O=C1c2ccccc2NC(c2cccc(O)c2)N1Cc1ccco1 (stereo not given)	?	-0.8%	26.5	?	-11.2%	6.7%
CC(=O)NC(=S)Nc1ccc(NC(=O)COc2ccc(C(C)C)cc2)cc1	-22.3%	-15.9%	53.8	-4.2%	1.3%	-11.8%
COc1cccc2c1C(=O)c1c(O)c3c(c(O)c1C2=O)C[C@@](O)(C(=O)CO)C[C@@H]3O[C@H]1C[C@H](N)[C@@H](O)[C@H](C)O1	0.146µM*	0.259µM*	-27.2	0.164µM*	-85.9%	0.517µM*
CC(=O)N1CCN(C2=NC(=O)/C(=C/c3ccc(OS(=O)(=O)c4ccccc4)cc3)S2)CC1	?	-5.5%	0.0	20.6µM*	?	-2.1%
CC1CCCN(Cc2c(O)ccc3c(=O)c(-c4ccccc4Cl)c(C(F)(F)F)oc23)C1 (stereo not given)	0.2%	/	/	0.8%	/	/
Cc1ccc2[nH]c(-c3ccccc3)cc(=O)c2c1	0.651µM*	0.731µM*	70.4	0.82µM*	?	1.03µM*
Cc1cc(C)cc(NC(=S)/C(=C(\[O-])c2ccc(Cl)s2)[n+]2cccc(C)c2)c1	20.6µM*	-12.8%	-11.9	18.4µM*	2.7%	-16.3%
CCc1nnc(SCC(=O)Nc2ccccc2)nc1CC	-7.4%	12.2%	12.2	2.9%	-7.4%	-2.8%
O=S(=O)(c1cccs1)N1CN(Cc2ccccc2)c2nc3ccccc3nc21	?	-10.7%	?	?	-3.5%	-12.4%
Cc1c(CN(C)C(=O)/C=C/c2ccc([N+](=O)[O-])cc2)cnn1C	?	-0.2%	-11.6	23.1µM*	-3.1%	-1.6%
Cc1cc(OCCN2CC(C)OC(C)C2)ccc1[N+](=O)[O-] (stereo not given)	-19.3%	4.4%	0.0	?	-12.8%	-3.3%
SMILES	DT40 TDP1 no CPT	HT1080-NT tox	IL-1B inflam inh	DT40 TDP1 CPT	uPA surface inh	HT1080 IDH1KD tx
CCOc1ccc(C(=O)OC(C)C(=O)N2CCN(Cc3ccccc3)CC2)cc1 (stereo not given)	18.4µM*	-1.3%	-6.9	16.4µM*	-3.9%	0.8%
COc1ccccc1C(=O)Nc1ccc(C(=O)OCc2cc(=O)n3nc(C4CC4)sc3n2)cc1	-19.9%	/	/	-15.2%	/	/
COC(=O)C1(C(=O)OC)C[C@H](/C=C/c2ccccc2)N(Cc2ccccc2OC)[C@@H]1c1cccs1	23.1µM*	-14.2%	-0.5	25.9µM*	/	-8.8%
CCOC(=O)C1C(=O)C(=O)N(Cc2ccccc2)C1C(=O)OCC (stereo not given)	-8.7%	9.0%	8.2	2.0%	2.5%	2.3%
O=[N+]([O-])c1ccc(-c2ccc(/C=N/Nc3nc(NCc4ccccc4)nc(N4CCOCC4)n3)o2)cc1	16.4µM*	18.4µM*	-91.5*	9.2µM*	-5.6%	16.4µM*
CCNc1ncc2ncc(=O)n(C[C@H]3CCCO3)c2n1	20.6µM*	/	/	11.6µM*	/	/
COc1ccccc1NC(=O)CCn1c(=O)c2cccn2c2ccccc21	23.1µM*	12.1%	-4.2	?	11.3%	15.1%
CCN(CCCNC(=O)c1nn(-c2ccc(OC)c(Cl)c2)c(=O)c2c1c1ccccc1n2C)c1cccc(C)c1	-23.1%	/	/	?	/	/
CCCCCc1cc(=O)oc2c(C(CCN3CCCCC3)c3cc(OC)c(OC)c(OC)c3)c(OC)cc(OC)c12 (stereo not given)	?	20.6µM*	-3.4	?	-13.4%	?
CCOC(=O)c1sc(NC(=O)C(CC)Sc2nnc3c4ccccc4n(CC)c3n2)nc1C (stereo not given)	?	6.6%	40.2	6.51µM*	-0.7%	7.5%
COc1ccc(NC(=O)c2ccc(-c3ccc(C)c4ccccc34)o2)cc1	-1.6%	9.8%	?	?	-4.4%	5.9%
COc1ccccc1NC(=O)CSc1nnc(CNC(=O)c2cccs2)o1	12.6%	2.7%	-77.0*	14.8%	0.6%	4.9%
C[C@H](O)[C@@H]1C(=O)N2CCc3c([nH]c4ccccc34)[C@@H]2C[C@@H]1N(C)C(=O)c1cc(Cl)cc(Cl)c1	18.4µM*	-10.0%	-20.7	23.1µM*	/	?
